Assay [1] has as its target Lysosomal acid glucosylceramidase (Homo sapiens) (UniProt P04062). Briefly: Glucocerebrosidase-p2 (AID 348; in the data active = potency below about 10 µM; also: potency is read from the fitted curve at half-maximal effect). Conditions: purified GBA, blue fluorogenic substrate, 40 min. In outline: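 Compounds titrated from 0.6 nM upwards against 0.2 nM enzyme in pH 5.9 citric acid/KH2PO4, taurocholate, tween-20; blue fluorogenic substrate 80 uM, 40 min room temperature, stopped and read Ex 365/Em 440 for AC50.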

Assay [2] deals with Cytochrome P450 1A2 (Homo sapiens) (UniProt P05177). Briefly: p450-cyp1a2 (AID 410; calls by dose curve; also: potency is read from the fitted curve at half-maximal effect). Conditions: recombinant CYP1A2, luciferin-ME demethylation, luminescence; series mostly up to 11.4 µM. In outline: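 20nM CYP1A2 with 100uM Luciferin-ME (at Km) in 100mM KPO4; compound preincubated 10 min, NADPH regeneration added, 60 min at room temperature. Luciferin quantified by luminescence after detection reagent; normalized to 57 uM furafylline.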

In assay [3] the target is Glucocorticoid receptor (Homo sapiens) (UniProt P04150). Nature of the assay: GR-GFP Redistribution (AID 450;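 active = compounds whose dose series gives a full or clear partial fitted curve of increased nuclear translocation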; also: potency is read from the fitted curve at half-maximal effect). The following applies: U2OS GR-GFP nuclear translocation, laser cytometry, 2 h.
Assay [4] has the same target. Briefly: GR-EFC Redistribution (AID 451; calls by dose curve; also: potency is read from the fitted curve at half-maximal effect). Conditions: CHO-K1 GR-EFC translocation, beta-gal luminescence, 2 h. In outline:
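CHO-K1 cells stably expressing nuclear-localized β-gal enzyme acceptor and GR fused C-terminally to the enzyme donor fragment; ligand-driven nuclear translocation restores β-gal by complementation. Compounds titrated up to 46 uM final, 2 h at 37 °C; luminescence read.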

The target of assay [5] is Mitogen-activated protein kinase 10 (Mus musculus) (UniProt Q61831). Nature of the assay: JNK3 AlphaScreen Assay (AID 530).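 Also: kinase came from lysate of stimulated human HepG2 cells; signal reports phosphorylation of biotinylated GST-cJun 1-79 at Ser73 with 10 µM ATP; % is scaled to controls: 0 for no effect and ±100 for the full control effect.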 The following applies: JNK3 lysate, c-Jun phosphorylation; series mostly up to 11.4 µM. In short, it runs like this: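 Inhibitors reduce antibody binding to phosphorylated biotin-cJun, lowering AlphaScreen luminescence. Lysates from HepG2 cells pre-activated by IL-1beta plus TNF-alpha supplied JNK3; compounds were titrated.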

Assay [6] has as its target 3',5'-cyclic-AMP phosphodiesterase 4B (Homo sapiens) (UniProt Q07343). Nature of the assay: qHTS Assay for Inhibitors of PDE-IV (AID 607; active = well fitted activation curve with a large enough effect in the main read-out, with a control signal flat, not every such curve was filed as active; also: % of control where 0% means no effect). The following applies: HEK293 ACTOne CNG channel cells, membrane potential fluorescence; series mostly up to 22.9 µM. In short, it runs like this:
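Cell-based read-out of cAMP via a modified cyclic nucleotide-gated channel and membrane potential dye (535/590 nm) in HEK293 cells expressing PDE4 endogenously. Compounds tested up to 22.9 uM final; 100 uM RO 20-1724 reference.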

Assay [7] addresses Cytochrome P450 3A4 (Homo sapiens) (UniProt P08684). Nature of the assay: qHTS Assay for Inhibitors and Substrates of Cytochrome P450 3A4 (AID 884; active = well fitted curve in the direction sought with a large enough effect; an effect the other way counts as inactive or inconclusive; also: % is scaled to controls: 0 for no effect and ±100 for the full control effect; nearly all actives have a fitted effect of over 50% in size). Conditions: recombinant CYP3A4, Luciferin-PPXE luminescence; series mostly up to 57.1 µM. In outline: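 20 nM human CYP3A4 with 25 uM Luciferin-PPXE (at KM) in 200 mM KPO4, preincubated 10 min with compound; NADPH regeneration started a 60 min RT reaction. Luciferin detected by luminescence, normalized to 57 uM ketoconazole as full inhibition.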

Assay [8] can be described thus: qHTS Assay for Identification of Small Molecule Agonists for Hypoxia Response Element Signaling Pathway (AID 914; active = well fitted activation curve with a large enough effect in the signal ratio, with a control signal flat, not every such curve was filed as active; the % refers to the signal ratio; also: potency is read from the fitted curve at half-maximal effect). Conditions: ME-180 HRE-bla reporter, beta-lactamase ratio, CoCl2, 17 h; activation: hits give high values. In short, it runs like this:
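A beta-lactamase reporter under hypoxia response element control in ME-180 cells served as the system. Compound titrations plus EC50 CoCl2 ran 17 h at 37 degrees Celsius; AC50 values were fitted from %Activity.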

Assay [9] can be described thus: Stat Signaling Pathway (AID 446).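 Also: ME-180 cervical cancer cells given 40 pM IL-6 alongside compound; SIE-controlled beta-lactamase reporter measured as 460/530 nm FRET emission ratio; % is scaled to controls: 0 for no effect and ±100 for the full control effect.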 The following applies: ME-180 SIE beta-lactamase reporter, IL-6 stimulated, 5 h; at 7.69 µM (top of the series) unless noted. In outline:
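Reporter line: ME-180 cervical carcinoma, SIE-beta-lactamase. Treatment: compound with 40 pM IL-6, 5 hrs, 37 C, in low-serum OPTI-MEM with 10 mM HEPES pH 7.3. Detection: 460/530 nm fluorescence.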

Assay [10] deals with Cytochrome P450 3A4 (Homo sapiens) (UniProt P08684). Nature of the assay: qHTS Assay for Activators of Cytochrome P450 3A4 (AID 885; active = well fitted curve in the direction sought with a large enough effect; an effect the other way counts as inactive or inconclusive; also: nearly all actives have a fitted effect of over 65% in size). Conditions: recombinant CYP3A4, Luciferin-PPXE luminescence, 60 min; series mostly up to 11.4 µM. In short, it runs like this:
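Signal was normalized against complete inhibition by 57 uM ketoconazole. The reaction used 20nM CYP3A4 with 25uM Luciferin-PPXE, 10-min compound preincubation and a 60-min NADPH-supported step at RT.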

Assay [11] can be described thus: NFAT Signaling Pathway (AID 444).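 Also: carbachol stimulus at about its EC50 of 1 µM final; % is scaled to controls: 0 for no effect and ±100 for the full control effect.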 Conditions: Jurkat NFAT-bla M1, carbachol, beta-lactamase ratio, 5 h; at 7.69 µM (top of the series) unless noted. In short, it runs like this:
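Jurkat cells carrying an NFAT-driven β-lactamase reporter and co-transfected muscarinic M1 receptor were treated with compound plus carbachol (1 uM final, an EC50 level) for 5 h at 37 °C. CCF4 loading followed for 1 h at RT; 460/530 nm ratio gave %activity.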

Assay [12] concerns the target Cytochrome P450 2C9 (Homo sapiens) (UniProt P11712). Nature of the assay: qHTS Assay for Inhibitors and Substrates of Cytochrome P450 2C9 (AID 883; active = well fitted curve in the direction sought with a large enough effect; an effect the other way counts as inactive or inconclusive; also: potency is read from the fitted curve at half-maximal effect; nearly all actives have a fitted effect of over 60% in size). Conditions: recombinant CYP2C9, luciferin-H luminescence, 60 min; series mostly up to 11.4 µM. In outline: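 CYP2C9 deoxyluciferin hydroxylation, 37C, 60 min with NADPH regeneration; 10nM enzyme, 100uM Luciferin-H (KM). Glo detection reagent stopped reaction; luminescence normalized to sulphaphenazole (57uM) full inhibition.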

The values that follow come from PubChem BioAssay (NCATS).

Each structure is given as a SMILES string. A number with no mark means an inactive call. Records with an inconclusive call do not appear. Active and inactive are the calls of the source. Unless noted, calls follow the shape of the dose curve; as a rule, active = well fitted curve in either direction with a large enough effect (not every such curve was filed as active); inconclusive = small, poorly fitted or top-dose-only effect, or another doubt; inactive = flat fitted curve, though single readings scatter.

Glucocorticoid receptor (Homo sapiens), sequence (P04150 whole entry, looked up): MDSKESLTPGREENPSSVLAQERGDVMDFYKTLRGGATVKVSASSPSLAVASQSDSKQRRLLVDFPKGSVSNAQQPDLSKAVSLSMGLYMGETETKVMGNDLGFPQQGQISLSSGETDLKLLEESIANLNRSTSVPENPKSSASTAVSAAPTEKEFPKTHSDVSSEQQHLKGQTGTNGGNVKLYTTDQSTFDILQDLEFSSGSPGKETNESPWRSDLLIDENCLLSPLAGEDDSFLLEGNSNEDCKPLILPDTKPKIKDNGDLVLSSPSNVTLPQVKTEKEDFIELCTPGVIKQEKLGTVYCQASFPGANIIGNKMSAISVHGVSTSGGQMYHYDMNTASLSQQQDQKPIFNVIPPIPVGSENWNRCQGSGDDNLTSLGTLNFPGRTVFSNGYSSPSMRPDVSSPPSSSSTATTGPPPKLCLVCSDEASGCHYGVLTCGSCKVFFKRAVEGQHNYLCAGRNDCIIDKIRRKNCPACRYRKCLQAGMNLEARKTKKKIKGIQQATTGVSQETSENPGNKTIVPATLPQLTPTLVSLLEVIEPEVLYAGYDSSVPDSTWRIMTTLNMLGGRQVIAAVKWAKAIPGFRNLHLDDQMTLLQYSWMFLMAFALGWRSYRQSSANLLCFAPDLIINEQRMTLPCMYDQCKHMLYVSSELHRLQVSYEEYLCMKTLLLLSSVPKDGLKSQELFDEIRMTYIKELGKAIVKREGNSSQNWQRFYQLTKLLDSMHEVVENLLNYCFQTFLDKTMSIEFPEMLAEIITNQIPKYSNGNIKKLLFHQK
3',5'-cyclic-AMP phosphodiesterase 4B (Homo sapiens), sequence (Q07343 whole entry, looked up): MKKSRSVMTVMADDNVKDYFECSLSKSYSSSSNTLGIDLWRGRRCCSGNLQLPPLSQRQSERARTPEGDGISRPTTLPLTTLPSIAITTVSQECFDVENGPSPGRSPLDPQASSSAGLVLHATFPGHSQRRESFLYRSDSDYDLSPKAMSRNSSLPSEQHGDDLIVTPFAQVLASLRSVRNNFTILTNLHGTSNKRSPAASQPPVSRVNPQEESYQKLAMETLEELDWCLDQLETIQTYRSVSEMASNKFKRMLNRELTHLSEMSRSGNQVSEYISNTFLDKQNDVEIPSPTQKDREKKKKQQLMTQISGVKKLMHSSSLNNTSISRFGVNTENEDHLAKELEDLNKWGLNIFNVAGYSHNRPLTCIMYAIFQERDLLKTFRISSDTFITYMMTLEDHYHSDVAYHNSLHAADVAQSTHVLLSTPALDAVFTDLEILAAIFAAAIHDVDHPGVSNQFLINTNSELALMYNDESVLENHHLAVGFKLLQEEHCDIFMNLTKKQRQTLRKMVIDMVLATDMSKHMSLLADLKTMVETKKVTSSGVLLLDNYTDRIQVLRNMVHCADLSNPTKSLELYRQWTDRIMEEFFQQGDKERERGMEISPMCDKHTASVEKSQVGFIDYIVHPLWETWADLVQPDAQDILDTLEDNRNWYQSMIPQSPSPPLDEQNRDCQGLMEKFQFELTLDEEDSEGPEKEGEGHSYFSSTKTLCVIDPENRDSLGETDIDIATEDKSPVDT
Cytochrome P450 1A2 (Homo sapiens), sequence (P05177 whole entry, looked up): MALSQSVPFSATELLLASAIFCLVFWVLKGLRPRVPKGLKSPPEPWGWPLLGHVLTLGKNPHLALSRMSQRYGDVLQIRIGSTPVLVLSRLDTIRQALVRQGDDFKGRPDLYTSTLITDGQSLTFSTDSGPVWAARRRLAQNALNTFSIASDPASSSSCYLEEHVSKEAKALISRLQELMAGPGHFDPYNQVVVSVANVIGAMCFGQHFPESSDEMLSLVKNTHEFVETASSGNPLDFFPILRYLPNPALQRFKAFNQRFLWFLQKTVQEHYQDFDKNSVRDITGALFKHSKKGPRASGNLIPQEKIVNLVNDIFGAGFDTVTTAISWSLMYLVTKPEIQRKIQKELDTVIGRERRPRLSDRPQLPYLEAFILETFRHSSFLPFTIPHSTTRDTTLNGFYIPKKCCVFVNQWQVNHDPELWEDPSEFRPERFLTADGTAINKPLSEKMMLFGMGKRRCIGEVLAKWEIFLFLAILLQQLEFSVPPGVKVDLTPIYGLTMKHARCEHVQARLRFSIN
Lysosomal acid glucosylceramidase (Homo sapiens), sequence (P04062 whole entry, looked up): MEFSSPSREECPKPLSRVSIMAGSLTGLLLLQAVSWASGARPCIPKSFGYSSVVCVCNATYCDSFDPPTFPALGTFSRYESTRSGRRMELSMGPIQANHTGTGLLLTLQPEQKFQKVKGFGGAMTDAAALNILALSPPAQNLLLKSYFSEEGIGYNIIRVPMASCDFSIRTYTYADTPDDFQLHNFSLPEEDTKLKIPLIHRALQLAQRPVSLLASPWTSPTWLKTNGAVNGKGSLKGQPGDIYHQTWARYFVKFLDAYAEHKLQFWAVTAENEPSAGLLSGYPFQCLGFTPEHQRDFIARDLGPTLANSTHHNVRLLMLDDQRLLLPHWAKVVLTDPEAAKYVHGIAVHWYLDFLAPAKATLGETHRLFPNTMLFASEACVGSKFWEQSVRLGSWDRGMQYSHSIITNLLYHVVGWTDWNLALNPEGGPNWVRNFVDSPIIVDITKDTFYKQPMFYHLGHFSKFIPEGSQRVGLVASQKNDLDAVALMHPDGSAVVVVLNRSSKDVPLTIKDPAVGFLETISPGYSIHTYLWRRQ
Cytochrome P450 3A4 (Homo sapiens), sequence (P08684 whole entry, looked up): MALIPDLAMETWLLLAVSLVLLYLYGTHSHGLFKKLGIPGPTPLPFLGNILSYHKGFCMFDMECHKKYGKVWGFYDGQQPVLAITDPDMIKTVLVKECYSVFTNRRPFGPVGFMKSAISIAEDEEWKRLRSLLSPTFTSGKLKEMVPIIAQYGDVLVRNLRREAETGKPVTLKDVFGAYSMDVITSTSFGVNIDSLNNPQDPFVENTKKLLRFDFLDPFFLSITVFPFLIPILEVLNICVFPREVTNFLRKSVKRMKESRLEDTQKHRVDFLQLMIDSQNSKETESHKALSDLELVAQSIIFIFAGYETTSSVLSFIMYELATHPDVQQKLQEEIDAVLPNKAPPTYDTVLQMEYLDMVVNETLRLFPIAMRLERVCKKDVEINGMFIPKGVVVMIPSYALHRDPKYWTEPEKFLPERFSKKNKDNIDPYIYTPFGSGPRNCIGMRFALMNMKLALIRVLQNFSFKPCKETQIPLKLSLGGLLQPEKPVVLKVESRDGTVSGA
Cytochrome P450 2C9 (Homo sapiens), sequence (P11712 whole entry, looked up): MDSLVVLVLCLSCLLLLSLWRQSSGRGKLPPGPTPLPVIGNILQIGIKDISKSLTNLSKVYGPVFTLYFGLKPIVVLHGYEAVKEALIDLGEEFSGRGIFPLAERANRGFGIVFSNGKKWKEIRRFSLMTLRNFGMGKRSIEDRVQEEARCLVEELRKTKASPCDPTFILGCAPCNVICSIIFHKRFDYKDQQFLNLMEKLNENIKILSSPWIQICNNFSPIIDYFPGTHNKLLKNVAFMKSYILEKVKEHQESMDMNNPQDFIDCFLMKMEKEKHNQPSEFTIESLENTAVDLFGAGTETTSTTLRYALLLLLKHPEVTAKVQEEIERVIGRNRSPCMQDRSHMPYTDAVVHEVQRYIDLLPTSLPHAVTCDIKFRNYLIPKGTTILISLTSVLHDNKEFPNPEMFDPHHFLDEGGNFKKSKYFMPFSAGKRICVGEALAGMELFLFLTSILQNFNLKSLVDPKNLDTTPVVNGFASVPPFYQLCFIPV

For the molecule `CN1CCN(c2ncc3nc(-c4ccc(Cl)cc4)c(=O)n(C4CC4)c3n2)CC1`, the Potency in assay [1] was more than 11.4 µM; in [2], 15.8 µM (active); in [3], more than 9.22 µM; in [4] it was more than 46 µM; in [8], 3.16 µM (active). The Potency entry in [5], in assay [6] and in [7] was “inactive” each time.
`CN1CCC[C@H](C(=O)OCC(=O)[C@]2(O)CC[C@@H]3[C@H]4CCC5=CC(=O)CC[C@@]5(C)[C@H]4[C@@H](O)C[C@]32C)C1`: the Potency is more than 11.4 µM in assay [1], 0.135 µM (active) in assay [3] and more than 9.22 µM in assay [4]. In assay [9], the activity, negative = inhibition is -2.61%. The Potency entry in [5] and in assay [6] was “inactive” each time.
Consider `O=c1c(-c2ccccc2)nc2cnc(N3CCOCC3)nc2n1-c1ccccc1`, for which the Potency was more than 11.4 µM in [1], 12.6 µM (active) in assay [2], more than 9.22 µM in assay [3] and more than 46 µM in assay [4]. Besides, the Potency result in assay [6] and in assay [10] was “inactive” in each case.
As to `O=C1c2ccccc2-c2cc([N+](=O)[O-])c([N+](=O)[O-])cc21`, the Potency in assay [1] is more than 11.4 µM; in [2], 0.251 µM (active); in [3] it was more than 46 µM; in assay [4], more than 9.22 µM. The Potency entry in [5] and in assay [6] was “inactive” each time.
Regarding `COc1cccc(Nc2ncc3nc(CCc4ccccc4)c(=O)n(C[C@H]4CCCO4)c3n2)c1`, the Potency is more than 11.4 µM in assay [1], more than 9.22 µM in [3] and more than 46 µM in assay [4]. Moreover, the activity change, negative = inhibition in assay [11] was -6.15%. The activity, negative = inhibition in assay [9] is -12.8%. The Potency entry in assay [5] is “inactive”.
As for `Cc1noc(C)c1C(=O)N1CCC[C@@]2(CCN(c3cccc(-c4ccccc4)c3)C2)C1`, the Potency is more than 11.4 µM in assay [1] and more than 46 µM in assay [4]. The activity change, negative = inhibition in assay [11] is -20.7%. In addition, in assay [9], the activity, negative = inhibition is -22.2%. Also, the Potency entry in assay [5] and in assay [6] was “inactive” throughout.
For `O=C(O)c1c(-c2nccc3ccccc23)[nH]c(-c2ccccc2)c1S(=O)(=O)O`, the Potency is more than 11.4 µM in assay [1], more than 46 µM in [3] and more than 9.22 µM in [4]. In assay [11], the activity change, negative = inhibition is 12%. Also, the activity, negative = inhibition in [9] was -1.38%. For the same molecule, the Potency entry in assay [5] and in assay [6] was “inactive” each time.
Consider `O=c1c(-c2ccc(F)cc2)nc2cnc(Oc3ccccc3)nc2n1C[C@H]1CCCO1`, for which the Potency in assay [1] is more than 11.4 µM; in assay [3], more than 9.22 µM; in [4], more than 46 µM. For the same molecule, the activity change, negative = inhibition in assay [11] was -2.24%. In assay [9], the activity, negative = inhibition is -12.2%. Also, the Potency result in assay [6] is “inactive”.
For the molecule `FC(F)(F)c1cccc(-c2nc3nc(Cl)c(Cl)nc3[nH]2)c1`, the Potency in [1] is more than 11.4 µM; in [2], 0.398 µM (active); in [3], more than 46 µM; in [4], more than 9.22 µM; in assay [12] it was 3.98 µM (active). Besides, the Potency result in assay [5] and in [6] was “inactive” throughout.
